A short description of experiment [1]: compounds altering viability of human ES cells (AID 493140; call rule not given here;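 further: cells exposed to compounds for four days before counting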). As to conditions: human embryonic stem cell survival screen; stronger effect = higher value.
Experiment [2] is described as follows: P. berghei load reduction in hepatocytes – cell-based, HepG2, luciferase luminescence, HepG2 viability, primary screen (AID 624349; in the data active means parasite load remaining mostly below about 12%, no sharp cut-off; inactive means mostly above about 10%;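 further: 100% = mean of DMSO negative control wells on the same plate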). As to conditions: P. berghei liver stage in HepG2, luciferase luminescence, concentration not given here; parasite load remaining: stronger effect = lower value; viability: measured here: HepG2 viability without parasites.
A short description of experiment [3]: Wnt pathway potentiators raising nuclear beta-catenin – imaging, WNT3A-conditioned medium, mouse C2C12, NPC library, primary screen (AID 1117326; in the data active means nuclear beta-catenin stimulation mostly above about 4.2%, no sharp cut-off; inactive means mostly below about 10%). The conditions noted are these: stronger effect = higher value.
Experiment [4] can be described thus: stimulators of insulin release from INS-1E, primary screen, cell-based, 5 mM glucose, NPC library (AID 1117329;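 active means compound raises insulin release from rat beta cells at 5 mM glucose, no numeric limit stated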). As to conditions: rat INS-1E insulin secretion, at 10 µM, stronger effect = higher value.
Experiment [5] can be described thus: growth inhibition of GSK3B-pretreated HCT116 cells – cell-based, CellTiter-Glo, 0.2 to 20 µM (AID 1117336;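 active means compounds lowering colon cancer cell viability after pretreatment blocking the GSK3B kinase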). As to conditions: HCT116 viability after GSK3B inhibitor, at 20 µM, stronger effect = higher value.
Experiment [6] can be described thus: inhibition of endothelial tube formation, primary screen, imaging, VEGF stimulated, CD31 staining, tube area, NPC library (AID 1117340;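 active means compound that reduces growth-factor-driven endothelial tube area in a mixed cell culture, no cutoff stated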). The conditions noted are these: VEGF-stimulated ADSC/ECFC co-culture, at 10 µM, stronger effect = higher value.
Experiment [7] can be described thus: GLP1 release stimulators, primary, NCI-H716, NPC library (AID 1117341;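 active means compound raises GLP1 secretion from the human gut endocrine cells, with no numeric limit stated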). As to conditions: NCI-H716 cells, at 10 µM, stronger effect = higher value.
Experiment [8] in a line: HCT116 colon cancer cell growth inhibition, primary screen, CellTiter-Glo luminescence, NPC library (AID 1117342;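 active means compounds that lower survival of HCT116 colon cancer cells in the luminescence readout, no numeric limit stated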). The conditions noted are these: at 20 µM (top of the series). In general terms: Cellular ATP, detected with luciferase, serves as a proxy for viable cell number.
Experiment [9] in a line: reduced SW480 viability measured with CellTiter-Glo, NPC library, primary (AID 1117343;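 active means compounds that lower viability of the colon cancer cells in the luminescence readout, with no numeric limit stated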). The conditions noted are these: CellTiter-Glo luminescence; at 20 µM (top of the series) unless noted.
Experiment [10] in a line: NPC library primary testing for decreased DLD-1 cell viability via CellTiter-Glo (AID 1117346;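 active means compounds that lower survival of DLD-1 colon cancer cells in the luminescence readout, no cutoff given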). The conditions noted are these: DLD-1 viability, CellTiter-Glo luminescence; at 20 µM (top of the series).
The nature of experiment [11]: EMT-state selective cytotoxicity in co-culture – imaging, PC-3E GFP, TEM4-18 mCherry, primary screen (AID 1345086;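 active means compounds killing one labelled cell type while sparing the other, by normalised counts and ratio limits, not self-fluorescent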;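 on all read-outs here: cells exposed to compound for 72 h before imaging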;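 on red/green cell ratio (normalised): normalised mesenchymal count divided by normalised epithelial count so high means epithelial killing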). The conditions noted are these: PC-3E GFP / TEM4-18 mCherry co-culture, imaging cell counts, at 1 µM; for red/green cell ratio (normalised): actives lie on both sides, counts scaled to control wells, 1 = unselective.
Experiment [12] is described as follows: viability loss with induced miR-34 in A549 – imaging, A549 dox-inducible miR-34, nuclei and caspase counts, primary screen (AID 1347080). As to conditions: A549 miR-34 inducible, Hoechst nuclei count, 48 h.
A short description of experiment [13]: MELAS cybrid and Rieske KO viability enhancers – cell-based, MELAS cybrids, Rieske KO mouse fibroblasts, CellTiter-Glo, primary screen (AID 1508586;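 active means mean z-score across replicates of 1.96 or higher in either the MELAS or the Rieske mutant cell line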;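 further: z relative to plate mean and SD of compound and empty wells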). The conditions noted are these: low glucose.
The target in experiment [14] is NAD(+) hydrolase SARM1 (Homo sapiens) (UniProt Q6SZW1). Description: blocking NAD cleavage by SARM1 SAM-TIR – cell lysate, NAD-Glo luminescence (AID 1508614;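 active means compound whose remaining NAD level is above about 45 nM, limit read from the data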). As to conditions: SAM-TIR HEK293T lysate NADase, at 1 µM, stronger effect = higher value.
[15] abbreviates: measured here: epithelial PC-3E GFP cell survival.
Where [16] appears, read: measured here: mesenchymal TEM4-18 mCherry cell survival.
The mark [17] stands for this setting: stronger effect = lower value, cell number ratio, induced over uninduced.
Setting [18] is: measured here: relative caspase fold change +Dox/-Dox.
Where [19] appears, read: measured here: total cells with miR-34 induction, stronger effect = lower value.
[20] abbreviates: measured here: total cells without miR-34 induction.
Where [21] appears, read: MELAS cybrid survival, CellTiter-Glo 48 h, stronger effect = higher value.
The mark [22] stands for this setting: Rieske KO mouse fibroblast survival, CellTiter-Glo 72 h.

Where “and” joins values, the source holds several entries; their conditions need not be identical. Identical values can stand only once. Calls of active or inactive are those of the source.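 How the source made its calls, unless noted: active means compounds whose cell count with miR-34 switched on is under 0.7 times the count with it off; inactive means the rest.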

Sequence of NAD(+) hydrolase SARM1 (Homo sapiens) (Q6SZW1 whole entry, looked up): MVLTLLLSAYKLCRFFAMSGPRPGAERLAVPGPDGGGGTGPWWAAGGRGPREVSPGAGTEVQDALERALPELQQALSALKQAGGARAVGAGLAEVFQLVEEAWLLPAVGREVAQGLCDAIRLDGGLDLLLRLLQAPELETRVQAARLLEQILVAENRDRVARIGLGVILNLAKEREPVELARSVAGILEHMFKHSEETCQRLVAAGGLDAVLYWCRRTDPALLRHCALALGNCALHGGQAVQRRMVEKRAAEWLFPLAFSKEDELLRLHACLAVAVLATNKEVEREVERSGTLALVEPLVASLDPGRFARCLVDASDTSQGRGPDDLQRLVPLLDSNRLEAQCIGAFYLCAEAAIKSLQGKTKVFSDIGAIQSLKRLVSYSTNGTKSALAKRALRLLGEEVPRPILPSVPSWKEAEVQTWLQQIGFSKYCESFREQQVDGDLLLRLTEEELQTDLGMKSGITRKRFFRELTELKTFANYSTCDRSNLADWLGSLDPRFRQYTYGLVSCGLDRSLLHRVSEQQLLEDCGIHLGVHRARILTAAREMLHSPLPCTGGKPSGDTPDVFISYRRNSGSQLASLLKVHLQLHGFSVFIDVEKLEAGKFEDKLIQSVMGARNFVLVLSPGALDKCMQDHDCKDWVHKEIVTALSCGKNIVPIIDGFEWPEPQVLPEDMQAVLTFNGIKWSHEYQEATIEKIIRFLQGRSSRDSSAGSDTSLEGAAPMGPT

For `CCN(CC)CCc1nc(-c2ccccc2)no1`, the survival in experiment [1] is 3.33 (inactive). Further, in experiment [2], the parasite load remaining was 66.5% (inactive). In experiment [2], the viability worked out at 105%. Besides, the nuclear beta-catenin stimulation in experiment [3] (at 10 µM) was 2% (inactive); in experiment [3] (stimulation, at 2 µM), 1.3%. Moreover, in experiment [4], the insulin secretion stimulation is -0.7% (inactive). Moreover, the viability decrease in experiment [5] is -19.4% (inactive). For the same compound, the tube area decrease in experiment [6] is -1% (inactive). The GLP1 secretion stimulation in experiment [7] is 3.1% (inactive). Also, the inhibition of viability in [8] was -2.53% (inactive). In addition, the viability decrease (inhibition) in [9] is 10% (inactive); in experiment [10], -2.9% (inactive). Also, the red/green cell ratio (normalised) in experiment [11] is 0.94 (inactive). Besides, the normalised cell number in [11] (setting [15]) was found to be 1.14; in experiment [11] (setting [16]), 1.07. The fold change in experiment [12] (setting [17]) was 0.948 (inactive) and 0.876 (inactive); in experiment [12] (setting [18]) it was 0.926 and 0.982. The cell count is 8840 and 9090 in experiment [12] (setting [19]); 9330 and 10400 in experiment [12] (setting [20]). Also, the z-score in experiment [13] (setting [21]) is 0.0836 (inactive); in experiment [13] (setting [22]), -0.0837. Besides, the remaining NAD in experiment [14] is 10 nM (inactive).
With `CC(=O)Nc1ncc([N+](=O)[O-])s1`, the nuclear beta-catenin stimulation is -0.3% (inactive) in [3] (at 10 µM) and 0.5% in experiment [3] (stimulation, at 2 µM). The insulin secretion stimulation in experiment [4] is -2.2% (inactive). The viability decrease in experiment [5] was 4.2% (inactive). Moreover, the tube area decrease in experiment [6] is 5.9% (inactive). Besides, in experiment [7], the GLP1 secretion stimulation was -1.7% (inactive). For the same compound, the inhibition of viability in [8] was 12% (inactive). Also, the viability decrease (inhibition) was 9.6% (inactive) in experiment [9] and 13.5% (inactive) in experiment [10]. Moreover, in experiment [11], the red/green cell ratio (normalised) was 1.12 (inactive). The normalised cell number amounted to 0.93 in [11] (setting [15]) and 1.04 in [11] (setting [16]). Further, the fold change in [12] (setting [17]) is 0.863 (inactive) and 0.891 (inactive); in [12] (setting [18]), 1.13 and 1.04. For the same compound, the cell count in experiment [12] (setting [19]) was 8350 and 8950; in [12] (setting [20]), 9670 and 10000. For the same compound, the figures for the z-score in experiment [13] (setting [21]) and in experiment [13] (setting [22]) were -0.179 (inactive) and -0.168, respectively. Moreover, the remaining NAD in [14] was 10 nM (inactive).
As to `CC(=O)c1ccc2c(c1)N(CCCN1CCC(CCO)CC1)c1ccccc1S2`, in experiment [1], the survival was 3.92 (inactive). Also, the parasite load remaining in experiment [2] was 69.8% (inactive). The viability in experiment [2] is 79.8%. The nuclear beta-catenin stimulation is 3% (inactive) in experiment [3] (at 10 µM) and 0.4% in experiment [3] (stimulation, at 2 µM). In addition, the insulin secretion stimulation in [4] is 1.7% (inactive). Further, the viability decrease in [5] is 78.7% (active). Also, the tube area decrease in [6] is 3.9% (inactive). The GLP1 secretion stimulation in experiment [7] is -6.7% (inactive). For the same compound, the inhibition of viability in experiment [8] was 77.2% (active). Besides, the viability decrease (inhibition) in [9] is 85.4% (active); in experiment [10] it was 60% (active). Also, in experiment [11], the red/green cell ratio (normalised) is 1.13 (inactive). For the same compound, the normalised cell number in [11] (setting [15]) turned out to be 0.92; in [11] (setting [16]), 1.04. For the same compound, the fold change in [12] (setting [17]) is 0.911 (inactive); in [12] (setting [18]) it was 0.592. Further, the figures for the cell count in experiment [12] (setting [19]) and in experiment [12] (setting [20]) were 8130 and 8930, respectively. Moreover, the values for the z-score in experiment [13] (setting [21]) and in experiment [13] (setting [22]) were -0.364 (inactive) and -0.0941, respectively. The remaining NAD in experiment [14] is 10 nM (inactive).
As for `CCOc1ccc2nc(S(N)(=O)=O)sc2c1`, the parasite load remaining in experiment [2] was 32.3% (inactive) and 52.3% (inactive). In addition, the viability in experiment [2] was 171% and 98.2%. Besides, the nuclear beta-catenin stimulation in experiment [3] (at 10 µM) was 1.3% (inactive); in experiment [3] (stimulation, at 2 µM) it was 0.1%. Further, in [4], the insulin secretion stimulation was -2.2% (inactive). The viability decrease in [5] was 16.7% (inactive). In experiment [6], the tube area decrease is 20.8% (inactive). The GLP1 secretion stimulation in experiment [7] was 2.1% (inactive). Also, in experiment [8], the inhibition of viability was -30% (inactive). The viability decrease (inhibition) in experiment [9] is 85.7% (active); in [10], 7.15% (inactive). Further, the red/green cell ratio (normalised) in experiment [11] was 0.96 (inactive). For the same compound, the normalised cell number came to 0.89 in [11] (setting [15]) and 0.86 in experiment [11] (setting [16]). The fold change in experiment [12] (setting [17]) was 0.841 (inactive) and 0.925 (inactive); in experiment [12] (setting [18]), 3.81 and 2.83. Moreover, the cell count was 10500 and 10700 in [12] (setting [19]); 12500 and 11500 in experiment [12] (setting [20]). Further, the z-score in experiment [13] (setting [21]) is -0.477 (inactive); in experiment [13] (setting [22]) it was 0.458. Further, in experiment [14], the remaining NAD is 10 nM (inactive).

Usually viability stands for a read-out of living cells in per cent, often relative to untreated cells.

For the origin of these results see PubChem BioAssay.
